Rows were chosen to be rich in hits. Some 2.4% of all compounds tested hit in one or more screens of this group.
CHRM1 PAM – human M1 muscarinic receptor positive allosteric modulators, primary screen, CHO-K1 cells, Fluo-8 calcium fluorescence, 1536-well | activation, % at 3 µM | CHO-K1 hM1, ACh EC20; 0% = ACh EC20, 100% = maximal ACh | Muscarinic acetylcholine receptor M1 (Homo sapiens), P11229 | hit rate 0.088% among 360,000; in the data active means activation above about 19%, passing the limit was not always enough
Target sequence (P11229 whole entry, looked up): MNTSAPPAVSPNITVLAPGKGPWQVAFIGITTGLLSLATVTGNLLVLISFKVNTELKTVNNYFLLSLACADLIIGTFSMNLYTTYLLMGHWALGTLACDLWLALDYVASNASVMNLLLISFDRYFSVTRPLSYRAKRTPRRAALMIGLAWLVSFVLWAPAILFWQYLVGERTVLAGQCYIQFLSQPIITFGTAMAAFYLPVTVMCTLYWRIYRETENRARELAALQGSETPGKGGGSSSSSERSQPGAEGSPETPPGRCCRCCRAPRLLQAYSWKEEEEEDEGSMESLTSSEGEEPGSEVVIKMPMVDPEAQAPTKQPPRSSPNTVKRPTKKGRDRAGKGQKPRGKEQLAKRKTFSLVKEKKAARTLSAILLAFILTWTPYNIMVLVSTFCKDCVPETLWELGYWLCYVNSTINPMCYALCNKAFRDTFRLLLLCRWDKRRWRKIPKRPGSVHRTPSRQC
M1 ag – human M1 muscarinic receptor agonists, primary screen, Fluo-8 calcium fluorescence, CHO-K1 cells, HTS | activation, % at 3 µM | hit rate 0.33% among 360,000 | CHO-K1 hM1, agonist mode; 0% DMSO, 100% acetylcholine EC100 | Muscarinic acetylcholine receptor M1 (Homo sapiens), P11229 | AID 588814, 2011;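 active means activation above the run's mean compound activation plus 3 SD, cut at about 16% in these data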;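 further: peak over basal fluorescence ratio within a 140 s kinetic read after compound addition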
CHO-K1 Ca antag – M1 antagonist counterscreen hit in parental CHO-K1 cells | ATP-induced calcium, Fluo-8 fluorescence | inhibition, % at 3 µM | hit rate 0.6% among 360,000;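 active means inhibition above a per-plate cutoff, the plate's mean sample inhibition plus 3 SD, cut at about 24% in these data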;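 further: 0% = DMSO plus EC80 ATP and 100% = DMSO alone without ATP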
M1 antag – human M1 muscarinic receptor antagonists, primary screen, CHO-K1 cells, Fluo-8 calcium fluorescence, 1536-well; Muscarinic acetylcholine receptor M1 (Homo sapiens), P11229; CHO-K1 hM1, ACh EC80 antagonist; inhibition, % at 3 µM; hit rate 1.3% among 360,000;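 active means percent inhibition above its own plate's cutoff, namely the mean of that plate's compound wells plus 3 SD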;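 further: peak over basal fluorescence ratio during 140 s after agonist addition; 0% = ACh EC80 plus DMSO and 100% = DMSO alone without agonist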
M1 ag parental – counter-screen for M1 agonists: effect in parental CHO-K1 cells; Fluo-8 calcium fluorescence; scaled to maximal ATP response, vehicle zero; activation, % at 3 µM; hit rate 0.48% among 360,000; AID 602248, 2012; in the data active means activation above about 15%;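 further: untransfected CHO-K1 host cells lacking M1 receptor as counterscreen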
CHO-K1 Ca PAM – nonselective calcium activators in parental CHO-K1 cells, primary screen, counter-screen for M1 PAM project, cell-based, Fluo-8 calcium fluorescence, full deck, 1536-well | activation, % at 3 µM | ATP EC20; 0% at ATP EC20, 100% at ATP max | hit rate 0.02% among 360,000 | AID 602247, 2012;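 active means activation above the run cutoff, the mean activation of all test compounds plus 3 SD, cut at about 40% in these data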;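 further: peak over basal fluorescence ratio in a 140 s read after ATP addition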
* = called active by the depositor; x = not tested or not shown.

SMILES	CHRM1 PAM	M1 ag	CHO-K1 Ca antag	M1 antag	M1 ag parental	CHO-K1 Ca PAM
CCOC(=O)/C=C1\SCC(=O)N1CC(=O)NCCc1ccc(F)cc1	10	-7	0	-3	17*	17
CC(=O)Nc1ccc(C(=O)N2CCc3cc4c(cc3C2C)OCCCO4)cc1 (stereo not given)	-33	-13	0	57*	0	13
Cc1c(C(=O)OCC(=O)NCc2ccco2)oc2ccccc12	3	-8	-18	-4	1	18
CCOC(=O)C1CCCN(CCC(=O)Nc2ccc3c(c2)CCC3)C1 (stereo not given)	-8	23*	7	-5	0	-2
COc1ccc(CN2C(=O)C(CC(C)C)Nc3ncnc(N4CCN(c5ccccn5)CC4)c32)cc1 (stereo not given)	-6	-9	-12	-8	0	13
Cc1cc(OCC(=O)Nc2ccc(N3CCN(C(=O)c4ccco4)CC3)cc2)cc(C)c1Cl	-7	-1	-9	5	2	6
CN(C(=O)COC(=O)c1ccc(S(=O)(=O)N2CCCCCC2)cc1)c1ccccc1	6	-7	-20	-12	1	17
O=C(O)c1cc2c(cc1Cl)N1CCCCCC1=NS2(=O)=O	3	-8	-5	3	10	9
CCN(CC)CC(=O)N1c2ccccc2Sc2ccccc21	-28	-9	-12	101*	1	3
COc1ccc(-c2noc(N3CCC(C(=O)NCCCN4CCC(C)CC4)CC3)n2)cc1	-21	-12	-22	32*	2	17
CN1/C(=C\C=C2/SC(=S)N(CC(=O)O)C2=O)C(C)(C)c2ccccc21	-17	131*	12	37*	30*	13
Cc1ccc(C(=O)NNC(=S)NC(=O)c2ccccc2)cc1	-27	52*	27*	52*	70*	-31
CCOC(=O)c1c(C)[nH]c(C(=O)OCC(=O)Nc2ccc(Cl)cn2)c1C	8	-1	-10	-5	0	-21
CC(C)C(=O)Nc1ccc2nn(-c3ccccc3)nc2c1	1	1	-12	0	2	-12
C[C@@H]1O[C@H](C2CCCC2)Cc2[nH]c(=S)[nH]c(=O)c21	x	x	-20	x	1	17
O=C(CSc1nc(=O)n(CCCN2CCOCC2)c2c1CCCC2)Nc1cccc([N+](=O)[O-])c1	-16	-9	-1	26	4	12
Cc1ccc(OCC(=O)Nc2cccc(S(=O)(=O)N3CCCC3)c2)cc1C	-2	-4	-6	3	4	-1
C[C@@H]1CN([C@@H](C)CO)C(=O)c2cc(N(C)C)ccc2O[C@@H](C)CCCCO[C@@H]1CN(C)Cc1ccc2c(c1)OCO2	5	-9	-18	-20	0	14
COc1ccc(Cl)cc1-c1nc(-c2ccc(NC(=O)c3ccncc3)cc2)no1	1	-3	-2	0	0	18
Cc1ccc2nc3n(c(=O)c2c1)-c1cc2ccccc2cc1C(=O)NC3Cc1ccc(O)cc1 (stereo not given)	-6	1	13	15	3	-2
Cc1ccc2nsnc2c1S(=O)(=O)Nc1ccccc1C(=O)O	12	-2	-5	-1	1	3
CCOC(=O)C1=C(C)NC(=O)NC1c1ccc(N(CC)CC)cc1 (stereo not given)	-24	-12	-2	30*	0	0
CC(=O)c1cc2c(cc1NC(=O)C1CCC1)OCO2	8	-6	-10	-10	0	27
CCn1ccnc1CN(C)C(=O)CCc1nnc(CCCc2ccccc2)o1	5	-9	24*	4	0	-15
O=C(Cc1csc(NC(=O)Nc2cccc(Cl)c2)n1)NC1CCCC1	1	6	8	4	16*	-3
FC(F)(F)c1ccc2c(c1)n(Cc1ccccc1)c1[n+]2CCCCC1	-25	-9	-11	49*	1	-4
COCCOC1CCN(C(=O)c2cc(COc3ccc(-n4cncn4)cc3)on2)CC1	3	-1	-1	-4	1	-3
